A selection: hits, their analogues and other compounds. The true share with any hit is near 2.9%.
SMARCA2 act = increases SMARCA2 function in MMTV reporter cells | MG213 cells, MMTV-luciferase reporter, dexamethasone, overnight | activation, % at 9.1 µM | 370,000 compounds, 1% hits | AID 652017; in the data active = activation above about 7.8%
FXN GAA850 act = activators of GAA850 frataxin (FXN) promoter | HEK293 lucGAA850 FXN promoter luciferase reporter, 24 h; percent of 10 µM SAHA response | activation, % at 6 µM | 360,000 compounds, 0.56% hits | AID 540364;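 active = activation above the average of all compounds screened plus 3 SD, cutoff fixed separately per campaign, cut at about 7.5% in these data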
proKLK7 act = proKLK7 (human) activation, primary screen; 370,000 compounds, 0.9% hits; P49862; AID 652039; activation, % at 7 µM; purified proKLK7, EDANS-DABCYL substrate fluorescence; 100% is mature enzyme control, 0% vehicle;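 active = activation above the mean of all tested compounds plus 3 SD, computed per campaign excluding outliers beyond control limits, cut at about 13% in these data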
FAS TE block = FAS thioesterase (human) inhibition; AID 602261; P49327; recombinant FAS-TE, OMFH fluorogenic substrate, fluorescence endpoint; inhibition, % at 15 µM; 360,000 compounds, 0.67% hits;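 active = compounds whose normalised, plate-corrected inhibition of enzyme fluorescence in the single-dose primary screen is 50% or more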
Target sequence (P49327 whole entry, looked up): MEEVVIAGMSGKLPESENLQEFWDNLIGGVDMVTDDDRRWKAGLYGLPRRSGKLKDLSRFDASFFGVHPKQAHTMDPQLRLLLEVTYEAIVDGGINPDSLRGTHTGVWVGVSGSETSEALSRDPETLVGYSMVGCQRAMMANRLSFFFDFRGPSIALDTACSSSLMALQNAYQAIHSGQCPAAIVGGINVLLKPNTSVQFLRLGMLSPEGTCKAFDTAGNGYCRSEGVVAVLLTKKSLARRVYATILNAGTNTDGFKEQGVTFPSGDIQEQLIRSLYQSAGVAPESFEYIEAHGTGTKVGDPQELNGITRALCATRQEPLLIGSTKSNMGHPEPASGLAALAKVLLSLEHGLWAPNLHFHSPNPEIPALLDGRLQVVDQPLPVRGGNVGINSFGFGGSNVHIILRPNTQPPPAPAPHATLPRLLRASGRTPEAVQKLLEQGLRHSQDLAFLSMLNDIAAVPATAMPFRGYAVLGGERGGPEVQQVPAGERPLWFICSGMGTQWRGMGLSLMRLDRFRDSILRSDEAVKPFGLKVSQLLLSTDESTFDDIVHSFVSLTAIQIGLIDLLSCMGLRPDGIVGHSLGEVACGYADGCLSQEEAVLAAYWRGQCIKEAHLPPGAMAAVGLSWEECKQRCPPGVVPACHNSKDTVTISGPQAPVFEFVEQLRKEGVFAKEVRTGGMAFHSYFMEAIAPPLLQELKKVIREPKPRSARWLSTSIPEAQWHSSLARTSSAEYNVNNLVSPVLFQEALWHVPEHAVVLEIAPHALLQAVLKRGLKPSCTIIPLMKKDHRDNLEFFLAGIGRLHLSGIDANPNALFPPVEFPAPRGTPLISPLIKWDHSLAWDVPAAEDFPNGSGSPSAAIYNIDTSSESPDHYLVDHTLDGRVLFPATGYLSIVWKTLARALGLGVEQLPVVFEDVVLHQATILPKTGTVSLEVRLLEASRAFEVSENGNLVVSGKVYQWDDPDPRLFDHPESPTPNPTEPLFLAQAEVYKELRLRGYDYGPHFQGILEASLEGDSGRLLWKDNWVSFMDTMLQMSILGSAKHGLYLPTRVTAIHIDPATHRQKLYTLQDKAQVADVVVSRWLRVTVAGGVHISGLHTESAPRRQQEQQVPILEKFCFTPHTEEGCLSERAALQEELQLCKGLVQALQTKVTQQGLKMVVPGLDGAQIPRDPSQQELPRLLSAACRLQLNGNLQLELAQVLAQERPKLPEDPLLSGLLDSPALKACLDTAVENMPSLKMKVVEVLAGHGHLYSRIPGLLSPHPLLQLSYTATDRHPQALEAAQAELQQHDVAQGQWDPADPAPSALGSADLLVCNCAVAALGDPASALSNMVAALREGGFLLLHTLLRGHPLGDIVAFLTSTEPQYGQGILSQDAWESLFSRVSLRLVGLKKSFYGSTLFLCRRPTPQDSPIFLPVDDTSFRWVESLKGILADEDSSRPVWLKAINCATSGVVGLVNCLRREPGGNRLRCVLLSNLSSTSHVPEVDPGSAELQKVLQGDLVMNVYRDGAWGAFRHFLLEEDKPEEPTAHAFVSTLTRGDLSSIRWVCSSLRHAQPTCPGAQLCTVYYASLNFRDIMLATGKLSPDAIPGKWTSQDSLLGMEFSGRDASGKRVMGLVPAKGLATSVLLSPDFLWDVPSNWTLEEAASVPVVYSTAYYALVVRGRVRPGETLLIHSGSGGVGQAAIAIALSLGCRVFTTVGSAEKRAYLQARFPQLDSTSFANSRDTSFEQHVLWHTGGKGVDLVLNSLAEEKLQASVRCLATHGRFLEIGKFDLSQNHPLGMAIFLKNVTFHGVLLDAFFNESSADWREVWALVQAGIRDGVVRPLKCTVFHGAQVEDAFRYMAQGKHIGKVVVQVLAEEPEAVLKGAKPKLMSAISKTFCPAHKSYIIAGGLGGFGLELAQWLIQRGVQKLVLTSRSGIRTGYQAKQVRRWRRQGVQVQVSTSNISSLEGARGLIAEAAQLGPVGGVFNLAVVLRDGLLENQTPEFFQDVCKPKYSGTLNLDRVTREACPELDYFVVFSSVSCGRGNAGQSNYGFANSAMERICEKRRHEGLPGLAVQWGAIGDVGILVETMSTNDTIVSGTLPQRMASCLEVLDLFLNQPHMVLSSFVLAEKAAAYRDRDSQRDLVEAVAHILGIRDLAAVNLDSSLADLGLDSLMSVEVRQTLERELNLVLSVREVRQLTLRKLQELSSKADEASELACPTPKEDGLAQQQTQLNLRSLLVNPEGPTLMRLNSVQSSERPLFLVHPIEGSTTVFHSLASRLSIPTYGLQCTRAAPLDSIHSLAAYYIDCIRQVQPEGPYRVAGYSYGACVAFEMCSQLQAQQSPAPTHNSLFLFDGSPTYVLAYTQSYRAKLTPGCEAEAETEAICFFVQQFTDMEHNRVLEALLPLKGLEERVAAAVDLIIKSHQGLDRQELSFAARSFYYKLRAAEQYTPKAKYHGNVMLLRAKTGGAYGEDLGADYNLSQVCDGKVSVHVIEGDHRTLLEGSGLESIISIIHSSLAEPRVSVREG
SMARCA2 conf = confirmation of SMARCA2 (BRM) function activators | activation, % at 9.1 µM | 3,500 compounds, 30% hits | AID 652260 | MG213 cells, MMTV-luciferase with dexamethasone, luminescence, overnight; MG213 cells expressing E1A, Rb sequestered; DMSO wells 0%, reference activator 100% | shares compounds with SMARCA2 act;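 active = activation above its plate's cutoff, the mean activation of tested wells plus 3 SD, cut at about 7.9% in these data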
GAL4-VP16 Luc = counter-screen for SMARCA2 activators: GAL4-VP16 luciferase reporter activation. shares compounds with SMARCA2 act. HEK293 GAL4-VP16 pG5luc reporter, luciferase luminescence; scaled: DMSO wells 0%, SAHA wells 100%. activation, % at 9.1 µM. 3,500 compounds, 41% hits;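 active = activation above the solvent-only control well mean plus 3 SD, averaged across control plates, cut at about 5.2% in these data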
Numbers stand for hits; . = inactive; / = not tested or not shown.

SMILES	SMARCA2 act	FXN GAA850 act	proKLK7 act	FAS TE block	SMARCA2 conf	GAL4-VP16 Luc
CC(C)CN(C)C(=O)CCc1nnc(Cc2cccc(C(F)(F)F)c2)o1	8.4	.	.	.	.	5.2
Fc1ccc(-c2nc3c(Cl)cc(C(F)(F)F)cn3c2Cc2ccccc2)cc1	.	/	.	.	/	/
COc1ccc(-c2ccc(-c3noc(-c4ccccc4)n3)c(OC)n2)cc1	12	.	.	.	.	.
CCOCCCNc1ccc(-c2ccccc2)nn1	12	.	.	.	10	6.1
CN(C)C(=O)c1nc2ccc(Cl)cn2c1CN1CCCC(OCc2ccccc2)C1 (stereo unspecified)	.	.	.	.	/	/
CCOc1ccc(-c2nnc(N)s2)cc1	.	.	.	.	/	/
Cc1ccc(-c2nc3ccc(Cl)cn3c2Cc2ccsc2)cc1	.	/	.	.	/	/
CC(C)(C)N1C(=O)c2ccccc2NC(=O)C1C(=O)Nc1ccc(N2CCOCC2)cc1 (stereo unspecified)	.	/	.	/	/	/
Nc1nc2n[nH]nc2c(=O)[nH]1	14	.	.	.	22	.
O=C(COC(=O)c1cc(-c2cccnc2)nc2ccccc12)Nc1ccc(F)cc1F	.	.	.	.	/	/
COc1cc(C2C(C#N)=C(N)N(N(C)C)C3=C2C(=O)CC(C)(C)C3)ccc1O (stereo unspecified)	.	.	.	.	/	/
Brc1ccccc1OCCCCCN1CCOCC1	10	.	.	.	.	.
CCOC(=O)c1cc2nc(-c3ccccc3)cc(C)n2n1	.	.	.	.	/	/
CN(C)CCN1C(=O)c2cccc3cc([N+](=O)[O-])cc(c23)C1=O	15.3	.	.	.	10.7	7.2
COc1ccc(Cc2c(-c3ccc(F)cc3)nc3ccc(C)cn23)c(C)c1	9.6	/	.	/	.	6.4
Cc1ccccc1N=Nc1c(C)[nH]n(C(N)=S)c1=O	14	.	.	.	.	.
CCn1c2ccccc2c2nnc(SCc3ccccc3)nc21	8.2	.	.	.	.	.
CCOC(=O)CN1NC2(CCCCCCC2)NC1=S	.	.	.	.	/	/
COC(=O)C1CCCN(C(=O)C(Cc2ccc3c(c2)OCO3)NC(C)=O)C1 (stereo unspecified)	16	/	.	/	.	.
COc1ccc([N+](=O)[O-])cc1NC(=O)COC(=O)C1CC1	.	.	.	.	/	/
COc1ccc(C(CNC(=O)c2nn(-c3ccccc3)c(=O)c3ccccc23)N2CCOCC2)cc1 (stereo unspecified)	.	.	.	.	/	/
CCC(NC(=O)CCC(=O)N1CCN(S(=O)(=O)c2ccc(C)cc2)CC1)c1ccc(C)cc1 (stereo unspecified)	.	.	.	.	/	/
CC1(NC(=O)C2CCCCC2)CCS(=O)(=O)C1 (stereo unspecified)	.	.	.	.	/	/
Cc1cc(C(=O)COC(=O)c2ccc([N+](=O)[O-])o2)c(C)n1CC1CCCO1 (stereo unspecified)	8.5	.	.	.	.	.
N#CCCN1CCN(C2=NC(=O)/C(=C\c3cccs3)S2)CC1	8.8	.	.	.	.	.
SMILES	SMARCA2 act	FXN GAA850 act	proKLK7 act	FAS TE block	SMARCA2 conf	GAL4-VP16 Luc
CC(=O)c1ccc(NC(=O)c2cccs2)cc1	12	.	.	.	10	10
O=c1[nH]ncc(N2CCCCCC2)c1Cl	.	.	.	.	/	/
Cc1ccc(S(=O)(=O)NN2C(=O)c3ccccc3NC2c2cccc(O)c2)cc1 (stereo unspecified)	.	.	.	.	/	/
CC(C)N(C(=O)[C@H]1CC(CC(=O)NCc2ccco2)C(=O)N2CCc3c([nH]c4ccccc34)[C@]12C)C(C)C (stereo partly specified)	.	.	.	.	/	/
Cc1ccc(Nc2nc(COC(=O)C3CC3)cs2)cc1	.	.	.	.	/	/
CC(C)c1cc(C(=O)Nc2ccc3c(c2)OCO3)no1	8.0	.	.	.	.	9.1
COC(=O)c1cc(C(=O)OC)cc(-n2c(C)cc(C(=O)COC(=O)CNS(=O)(=O)c3ccc(C)cc3)c2C)c1	8.0	.	.	.	.	.
O=C(/C=C\Nc1ccc2c(c1)OCO2)c1cccs1	10	.	.	.	9.8	.
O=C(NCc1nnc2c(C(F)(F)F)cc(Cl)cn12)c1cccnc1	9.5	.	.	.	.	.
Cn1cccc1C(=O)NCCc1ccccc1	.	.	.	.	/	/
CCCOc1ccc(Cn2c(=O)oc3ccc(C)cc32)cc1	.	.	.	.	/	/
COc1ccc2c(c1)NC(=O)CC(c1ccccc1)=N2	.	.	.	.	/	/
Cc1[nH]c2ccccc2c1C(=O)C(=O)NC1CC1	.	.	.	.	/	/
O=C(NNC1=C(C(=O)C(F)(F)F)CCC1)c1ccc(Cl)cc1	14	.	.	.	.	.
O=C(N/N=C/c1ccc2cccnc2c1)c1ccco1	.	.	.	.	/	/
O=C(N/N=C/C(Br)=C\c1ccccc1)c1cccs1	18	.	.	.	.	11
CC(=O)c1ccc(NC(=O)/C(Cl)=C/c2ccccc2)cc1	9.7	.	.	.	13	12
O=C(NNC(=S)Nc1ccc(F)cc1F)c1ccco1	11.9	.	.	.	8.6	.
Cc1ccc2oc(C(=O)Nc3cc(C)on3)c(C)c2c1	9.4	.	.	.	8.2	8.0
N#CCOc1ccccc1CNC[C@H]1O[C@@H](n2cnc(C(N)=O)n2)[C@H](O)[C@@H]1O	.	.	.	.	/	/
Cc1ccc(-c2cc(-c3ccccc3C)[nH]n2)c(O)c1	.	.	.	.	/	/
O=C(O)CNC(=O)C1(NC(=O)OCc2ccccc2)CCCC1	.	.	.	.	/	/
Cc1cc(C(F)F)n2ncc(C(=O)N3CCCCC3)c2n1	.	.	.	.	/	/
CC(C)CCNC(=O)c1cnn2c(C(F)(F)F)cc(-c3ccco3)nc12	.	.	.	.	/	/
F[B-](F)(F)COCc1ccccc1C#Cc1ccccc1	18	/	.	/	17	.
SMILES	SMARCA2 act	FXN GAA850 act	proKLK7 act	FAS TE block	SMARCA2 conf	GAL4-VP16 Luc
COc1ccc(C2C3=C(COC3=O)Oc3cc4c(cc32)OCO4)cc1OC (stereo unspecified)	.	.	.	.	/	/
COc1ccc(NC(=O)c2sc(SC)nc2N)cc1	10.9	.	.	.	.	.
Cc1nc(Cl)c2c(n1)NC(=O)CO2	11.9	.	.	.	.	.
Cc1ccc(-c2ccnc(=S)[nH]2)cc1	11	.	.	.	.	.
COC(=O)c1cc(NC(=O)c2c(C)noc2C)ccc1N1CCOCC1	9.2	.	.	.	.	.
CCOC(=O)c1c(C)[nH]c(N=Nc2ccc(OC)cc2)c1C	9.3	.	.	.	.	7.7
FC(F)(F)c1cccc(-c2nc(-c3ccncc3)no2)c1	9.2	.	.	.	.	.
c1cn2cc(-c3ccc(CN4CCOCC4)cc3)ccc2n1	.	.	.	.	/	/
O=[N+]([O-])c1cccnc1Oc1ccccc1F	9.6	.	.	.	.	.
CC1(C)C([N+](=O)[O-])C(c2ccc(F)cc2)NC(c2ccc(F)cc2)C1[N+](=O)[O-] (stereo unspecified)	.	.	.	.	/	/

Assay outcomes deposited in PubChem by several laboratories.
